Test results: PubChem BioAssay (NCI)
Compounds without any hit were thinned out: in the full panel of roughly 83,000, 20% have a hit.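 Note: values are percent growth. 100 is the growth of untreated cells, values between 100 and 0 indicate rising inhibition; between -100 and 0 indicates cell death.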 Activity calls are given as the source filed them. Rule for the calls: active = growth percent below 10; inactive = the rest.

System: MDA-MB-468 breast
Assay: NCI-60 one-dose screen, 48 h (100 = growth as untreated, 0 = no growth, -100 = all killed)
Conditions: 10 µM unless noted

Row | Structure (SMILES) | growth
1 | CN1CCN(c2nc(-c3ccncc3)nc3sc4c(c23)CCCCCC4)CC1 | 62.7% (inactive)
2 | Cn1cnc([N+](=O)[O-])c1/C=C1\Oc2ccc(Cl)cc2C1=O | 79.8% (inactive)
3 | O=c1[nH]c2c(s1)CCCC2CN1CCCCC1 (stereo not given) | 109% (inactive)
4 | N#Cc1c(-c2ccccc2)cc(-c2c[nH]c3ccccc23)nc1-c1c[nH]c2ccccc12 | 93% (inactive)
5 | CC(C)(C)OC(=O)CC(S(=O)(=O)c1ccccc1)S(=O)(=O)c1ccccc1 | -23.7% (active)
6 | O=C(Nc1ccncc1)C(=O)c1cn(S(=O)(=O)c2cccc(Cl)c2)c2ccccc12 | 31.2% (inactive)
7 | Cc1ccc(-c2nc(N3CCCNCC3)c3oc(-c4ccc(C)cc4)nc3n2)cc1 | 5.4% (active)
8 | O=C(Nc1cccc(Cl)c1)Nc1nc2ccc([N+](=O)[O-])cc2o1 | -4.51% (active)
9 | O=C1Nc2c(C(=O)O)cccc2/C1=N/c1n[nH]c(=S)s1 | 89.4% (inactive)
10 | Cc1c(NC(=O)OC[C@@H]2COCCN2)cn2ncnc(Nc3ccc4c(cnn4Cc4cccc(F)c4)c3)c12 | -53.7% (active)
11 | Cc1ccn2c(-c3csc(Nc4cccc(O)c4)n3)c(C)nc2c1 | -33.1% (active)
12 | S=c1nc2oc(-c3ccccc3)c(-c3ccccc3)c2c(/N=C\c2ccco2)[nH]1 | 91.6% (inactive)
13 | CN1C(=O)C2(SCC(C(=O)NCC(=O)OC(C)(C)C)N2C(=O)C2CCCCC2)c2ccccc21 (stereo not given) | 104% (inactive)
14 | CCN1C(=O)C2(Nc3ccccc3S2)c2cc(C)ccc21 (stereo not given) | 98.6% (inactive)
15 | O=C(Cc1ccc(-c2ccc(OCCN3CCOCC3)cc2)cn1)NCc1ccccc1 | -17% (active)
